Source: PubChem BioAssay
This is one part of a sample in which hits are shown more often than they occur.
IDE exosite FP = exo-site inhibitors of human IDE, primary screen, biochemical, fluorescence anisotropy, probe displacement; purified IDE, FL-6b probe fluorescence polarization; stronger effect = lower value; Insulin-degrading enzyme (Homo sapiens), P14735; z-score at 20 µM; 17,000 tested, 6.3% active; AID 1259349, 2017;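 active = z-score of -3 or lower, meaning strong loss of probe binding signal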;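 also: His-tagged human IDE residues 42-1019 made in E. coli with 30 nM FL-6b probe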
Numbers without * were called inactive; ! = not active in a repeat.

SMILES	IDE exosite FP
COc1cccc(NC(=O)Nc2ccc3c(c2)C(=O)N(C)C[C@@H](OC)[C@@H](C)CN[C@@H](C)CO3)c1	-0.14
O=C(Cc1ccccc1)N1CC(=O)N2[C@H](CO)[C@H](c3ccc(C#Cc4ccccc4)cc3)[C@@H]2C1	-7*
CCC(=O)N1[C@H](CN(CC)C(C)=O)[C@@H](c2ccc(-c3cccnc3)cc2)[C@@H]1CO	0.87
COc1ccc(S(=O)(=O)Nc2ccc3c(c2)CC(=O)N([C@H](C)CO)C[C@@H](C)[C@H](CN(C)C(=O)Nc2c(C)noc2C)O3)cc1	0.89
Cc1ccccc1-c1ccc([C@H]2[C@@H](CO)N3CCCCN(C(=O)c4cccnc4)C[C@H]23)cc1	-16*
O=C(Nc1ccccc1F)N1CCCCN2[C@@H](CO)[C@@H](c3ccc(C#Cc4cccnc4)cc3)[C@@H]2C1	-0.043
O=C(Nc1cccc(F)c1)N1CC(=O)N2[C@@H](CO)[C@H](c3ccc(C#CC4CC4)cc3)[C@@H]2C1	-0.57
COc1ccc2c3c(n(C)c2c1)[C@H](CO)N(Cc1cccc(F)c1)CC31CCN(C(=O)Cc2ccccc2)CC1	-3.7*
CS(=O)(=O)N1[C@@H](C#N)[C@@H](c2ccc(C#CC3CCCC3)cc2)[C@@H]1CO	0.48
COc1cccc(-c2ccc(C3[C@H]4CNC[C@@H]3N4Cc3cncnc3)cc2)c1 (stereo not given in full)	1.9
O=C(c1ccncc1)N1CC(=O)N2[C@H](C1)[C@@H](c1ccc(-c3ccccc3)cc1)[C@@H]2CO	-6.8*
COc1ccccc1-c1ccccc1[C@H]1[C@@H](C#N)N(C(=O)C2CCC2)[C@@H]1CO	1.2
COc1ccc(C#Cc2ccc([C@@H]3[C@H]4CN(C(=O)Nc5ccccc5F)CCCCN4[C@H]3CO)cc2)cc1	0.86
COc1cccc(S(=O)(=O)Nc2ccc3c(c2)C(=O)N(C)C[C@@H](OC)[C@H](C)CN(Cc2ccccc2F)[C@H](C)CO3)c1	0.55
N#C[C@H]1[C@@H](c2ccccc2)[C@@H](CO)N1S(=O)(=O)Cc1ccccc1	4.8
CC(C)C#Cc1ccc([C@H]2[C@H](CO)N3C(=O)CN(C(=O)NC4CCCC4)C[C@@H]23)cc1	-1
COc1ccc(NC(=O)N2CCCCN3[C@H](C2)[C@@H](c2ccc(-c4ccccc4F)cc2)[C@@H]3CO)cc1	0.93
Cc1ccc(-c2ccc([C@H]3[C@@H](CO)N4C(=O)CN(C(=O)c5ccccc5)C[C@@H]34)cc2)cc1	1.3
COCC(=O)Nc1ccc2c(c1)[C@@H]1C[C@@H](CC(=O)N3CCOCC3)O[C@H](CO)[C@@H]1O2	0.3
Cc1ccccc1-c1ccc([C@H]2[C@H](CO)N3C(=O)CN(C(=O)NC4CCCC4)C[C@@H]23)cc1	-21*
COCC(=O)NC[C@@H]1[C@@H](c2ccccc2)[C@@H](CO)N1C(C)=O	5.1
Cc1ccccc1-c1ccc(C2[C@H]3CNC[C@@H]2N3S(=O)(=O)c2ccccc2C)cc1 (stereo not given in full)	-0.51
Cc1ccccc1-c1ccc([C@H]2[C@H]3CN(C(=O)c4ccncc4)CC(=O)N3[C@H]2CO)cc1	0.38
COc1ccccc1-c1ccc([C@@H]2[C@@H](C#N)N(C(=O)C3CC3)[C@H]2CO)cc1	-11*
O=C1N[C@H](Cc2ccccc2)COCc2cn(nn2)CC[C@@H]1Cc1cccc(F)c1	0.6
SMILES	IDE exosite FP
CCC(=O)N1CCCCN2[C@H](C1)[C@@H](c1ccc(C#Cc3ccccc3F)cc1)[C@@H]2CO	-6.5*
CC(C)C#Cc1ccc([C@@H]2[C@@H](CO)N3CCCCN(C(=O)Nc4ccccc4)C[C@@H]23)cc1	0.73
COc1ccc(-c2ccc([C@@H]3[C@@H](CO)N4C(=O)CN(C(=O)C5CCCC5)C[C@@H]34)cc2)cc1	-0.91
CCC(=O)N1CC(=O)N2[C@H](C1)[C@H](c1ccc(C3=CCCCC3)cc1)[C@@H]2CO	0.35
O=C(C1CCCCC1)N1CC(=O)N2[C@H](CO)[C@@H](c3ccc(-c4cccnc4)cc3)[C@H]2C1	-0.58
CCCNC(=O)N1[C@H](C#N)[C@@H](c2ccccc2-c2ccccc2)[C@@H]1CO	0.96
O=C(N[C@@H]1CC[C@H](CCNS(=O)(=O)c2ccc(F)cc2)O[C@@H]1CO)C1CCC1	3.5
CC(=O)N1CCCCN2[C@H](C1)[C@@H](c1ccc(-c3cccc(C)c3)cc1)[C@@H]2CO	-14*
C/C=C/c1ccc([C@@H]2[C@H](C#N)N(C(=O)Cc3ccccn3)[C@H]2CO)cc1	-0.42
O=C(Nc1ccccc1F)N1CCCCN2[C@H](C1)[C@@H](c1ccc(C#Cc3cccnc3)cc1)[C@@H]2CO	-5.1*
COc1ccc(-c2ccc(C3[C@@H]4CN(Cc5ccccn5)C[C@H]3N4)cc2)cc1 (stereo not given in full)	3.7
CC(=O)NC[C@H]1[C@H](c2ccc(-c3cccnc3)cc2)[C@H](CO)N1C(=O)C1CCC1	3.5
Cc1noc(C)c1NC(=O)N(C)C[C@@H]1Oc2cc(C#CCN(C)C)ccc2S(=O)(=O)N([C@@H](C)CO)C[C@H]1C	0.39
O=C(Nc1cc(F)ccc1F)N1CCCCN2[C@H](CO)[C@H](c3ccc(C4=CCCCC4)cc3)[C@H]2C1	0.76
CN(C)CC#Cc1ccc([C@H]2[C@@H](CO)N3CCCCN(S(=O)(=O)c4ccccc4F)C[C@@H]23)cc1	-0.28
CN(C)C(=O)c1cccc(-c2ccc([C@H]3[C@H](CO)N4CCCCN(CCC(F)(F)F)C[C@@H]34)cc2)c1	4.3
N#C[C@H]1[C@H](c2ccc(C#Cc3ccccc3F)cc2)[C@@H](CO)N1C(=O)C1CCC1	3.7
CCC(=O)N1CCCCN2[C@@H](CO)[C@H](c3ccc(-c4cccc(C#N)c4)cc3)[C@@H]2C1	0.21
O=C(C[C@@H]1C[C@H]2c3cc(NC(=O)CC4CC4)ccc3O[C@H]2[C@@H](CO)O1)NCC1CC1	-0.39
CS(=O)(=O)N1CC(=O)N2[C@H](C1)[C@@H](c1ccc(C#CCc3ccccc3)cc1)[C@@H]2CO	-3.2*
O=C(c1ccccc1F)N1CC(=O)N2[C@H](CO)[C@@H](c3ccc(C#Cc4ccc(F)cc4)cc3)[C@@H]2C1	1.4
CC(C)[C@@H]1CCc2cnnn2COC[C@@H](Cc2ccccc2)NC1=O	-0.47
O=C(c1cnccn1)N1CC(=O)N2[C@H](C1)[C@H](c1ccc(-c3cccc(F)c3)cc1)[C@@H]2CO	-0.65
Cc1ccccc1-c1ccc([C@H]2[C@@H](CO)N3CCCCN(C(=O)Nc4ccccc4)C[C@@H]23)cc1	-1.4
Cc1noc(C)c1S(=O)(=O)Nc1ccc2c(c1)CC(=O)N([C@@H](C)CO)C[C@H](C)[C@@H](CN(C)Cc1ccc(Oc3ccccc3)cc1)O2	-4.3*
SMILES	IDE exosite FP
CCC(=O)N1[C@H](CO)[C@H](c2ccccc2)C12CN(C(=O)CN1CCOCC1)C2	-0.5
O=C(Nc1cccc(F)c1)N1CC(=O)N2[C@@H](CO)[C@H](c3ccc(-c4ccccc4)cc3)[C@@H]2C1	1.3
C[C@@H]1CCn2cc(nn2)COC[C@H](Cc2ccccc2)NC1=O	0.037
Cc1noc(C)c1S(=O)(=O)Nc1ccc2c(c1)CC(=O)N([C@@H](C)CO)C[C@@H](C)[C@@H](CN(C)Cc1ccc(Oc3ccccc3)cc1)O2	0.55
COc1ccc(C[C@@H]2CCc3cnnn3COC[C@H](CC(C)C)NC2=O)cc1	-0.86
CC(C)CC#Cc1ccc([C@H]2[C@@H](CO)N3C(=O)CN(C(=O)c4cccc(F)c4)C[C@@H]23)cc1	-0.73
Cc1ccc(S(=O)(=O)N[C@@H]2CC[C@@H](CC(=O)NCc3ccncn3)O[C@@H]2CO)cc1	0.42
